Reference: the supplement of paper PMC11732987, “Enantioselective OTUD7B fragment discovery through chemoproteomics screening and high-throughput optimisation” (Communications Chemistry, 2025)

Legend:
Experiment in all cases: log2 ratio of Biotin-Ahx-Ub-VS probe labelling (fragment/DMSO); higher = less target engagement (more negative = stronger competition), active = hit call of the paper (q ≤ 0.05, log2 ratio ≤ -1)
Details in all cases: compound concentration: 200 uM; treatment time: 3 h
USP19 = target: T1, USP19 (UniProt O94966)
T1 sequence (whole entry): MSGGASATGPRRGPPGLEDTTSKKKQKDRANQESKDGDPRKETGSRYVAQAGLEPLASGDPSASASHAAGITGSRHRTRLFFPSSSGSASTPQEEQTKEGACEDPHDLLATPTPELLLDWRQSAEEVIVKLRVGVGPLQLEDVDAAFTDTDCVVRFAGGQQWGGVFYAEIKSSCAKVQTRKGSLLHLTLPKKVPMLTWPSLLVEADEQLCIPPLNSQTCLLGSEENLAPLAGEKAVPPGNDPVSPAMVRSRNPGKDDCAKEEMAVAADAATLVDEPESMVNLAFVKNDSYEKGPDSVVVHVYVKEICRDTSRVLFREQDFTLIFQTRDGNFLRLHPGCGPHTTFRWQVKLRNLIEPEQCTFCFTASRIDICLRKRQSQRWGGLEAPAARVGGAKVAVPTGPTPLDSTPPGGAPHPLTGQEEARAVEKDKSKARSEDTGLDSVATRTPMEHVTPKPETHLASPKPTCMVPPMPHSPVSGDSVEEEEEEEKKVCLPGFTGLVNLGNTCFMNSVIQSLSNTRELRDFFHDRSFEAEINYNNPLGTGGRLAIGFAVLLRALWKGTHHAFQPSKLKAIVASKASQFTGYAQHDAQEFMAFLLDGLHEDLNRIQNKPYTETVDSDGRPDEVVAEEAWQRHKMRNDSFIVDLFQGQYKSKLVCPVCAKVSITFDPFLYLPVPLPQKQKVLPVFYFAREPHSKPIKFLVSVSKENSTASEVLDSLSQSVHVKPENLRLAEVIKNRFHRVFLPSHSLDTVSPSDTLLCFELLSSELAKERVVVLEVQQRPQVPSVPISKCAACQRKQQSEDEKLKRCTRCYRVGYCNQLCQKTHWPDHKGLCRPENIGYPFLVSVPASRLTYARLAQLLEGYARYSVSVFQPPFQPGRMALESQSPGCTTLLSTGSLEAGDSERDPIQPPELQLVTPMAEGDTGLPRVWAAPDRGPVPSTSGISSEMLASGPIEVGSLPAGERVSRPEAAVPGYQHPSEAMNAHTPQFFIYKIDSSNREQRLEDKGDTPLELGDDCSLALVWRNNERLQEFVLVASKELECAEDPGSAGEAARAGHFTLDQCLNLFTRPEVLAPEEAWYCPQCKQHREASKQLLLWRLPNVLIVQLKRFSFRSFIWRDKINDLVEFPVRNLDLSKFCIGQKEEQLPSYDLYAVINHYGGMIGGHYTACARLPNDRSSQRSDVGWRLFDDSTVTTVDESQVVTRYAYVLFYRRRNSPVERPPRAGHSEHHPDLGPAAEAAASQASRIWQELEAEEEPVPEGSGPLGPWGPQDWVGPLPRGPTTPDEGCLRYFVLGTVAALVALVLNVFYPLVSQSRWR
Summary of the method: (§1)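 HEK293T lysate (495 µg per sample, in Tris/CHAPS/IGEPAL buffer with protease inhibitors) was exposed in triplicate for 3 h to fragment at 200 µM or to vehicle, then to Biotin-Ahx-Ub-VS at 0.5 µM final for 1 h. Labelled DUBs were enriched on NeutrAvidin, digested with LysC and trypsin, and analysed by diaPASEF LC-MS/MS. Spectronaut label-free quantities were normalised to the global median, and values are average log2 ratios of fragment over vehicle from an unpaired t-test. Only proteins with ≥2 unique peptides were used.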

USP22 = target: T2, USP22 (UniProt Q9UPT9)
T2 sequence (whole entry): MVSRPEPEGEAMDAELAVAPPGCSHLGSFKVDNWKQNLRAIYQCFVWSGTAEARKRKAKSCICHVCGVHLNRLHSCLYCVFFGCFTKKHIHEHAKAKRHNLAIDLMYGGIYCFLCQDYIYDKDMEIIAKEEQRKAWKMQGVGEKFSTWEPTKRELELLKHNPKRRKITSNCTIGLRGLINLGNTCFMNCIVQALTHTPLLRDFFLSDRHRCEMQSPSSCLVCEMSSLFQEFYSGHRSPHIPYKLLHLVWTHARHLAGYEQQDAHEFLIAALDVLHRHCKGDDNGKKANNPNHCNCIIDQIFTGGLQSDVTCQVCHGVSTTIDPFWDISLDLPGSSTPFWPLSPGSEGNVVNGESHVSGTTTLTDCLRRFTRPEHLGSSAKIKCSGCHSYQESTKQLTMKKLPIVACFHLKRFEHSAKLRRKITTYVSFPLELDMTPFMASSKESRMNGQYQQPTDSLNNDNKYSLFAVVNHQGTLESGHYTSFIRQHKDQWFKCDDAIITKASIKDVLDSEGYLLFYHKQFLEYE
Summary of the method: as §1

USP24 = USP24 (UniProt Q9UPU5)
Summary of the method: as §1

USP25 = target: T3, USP25 (UniProt Q9UHP3)
T3 sequence (whole entry): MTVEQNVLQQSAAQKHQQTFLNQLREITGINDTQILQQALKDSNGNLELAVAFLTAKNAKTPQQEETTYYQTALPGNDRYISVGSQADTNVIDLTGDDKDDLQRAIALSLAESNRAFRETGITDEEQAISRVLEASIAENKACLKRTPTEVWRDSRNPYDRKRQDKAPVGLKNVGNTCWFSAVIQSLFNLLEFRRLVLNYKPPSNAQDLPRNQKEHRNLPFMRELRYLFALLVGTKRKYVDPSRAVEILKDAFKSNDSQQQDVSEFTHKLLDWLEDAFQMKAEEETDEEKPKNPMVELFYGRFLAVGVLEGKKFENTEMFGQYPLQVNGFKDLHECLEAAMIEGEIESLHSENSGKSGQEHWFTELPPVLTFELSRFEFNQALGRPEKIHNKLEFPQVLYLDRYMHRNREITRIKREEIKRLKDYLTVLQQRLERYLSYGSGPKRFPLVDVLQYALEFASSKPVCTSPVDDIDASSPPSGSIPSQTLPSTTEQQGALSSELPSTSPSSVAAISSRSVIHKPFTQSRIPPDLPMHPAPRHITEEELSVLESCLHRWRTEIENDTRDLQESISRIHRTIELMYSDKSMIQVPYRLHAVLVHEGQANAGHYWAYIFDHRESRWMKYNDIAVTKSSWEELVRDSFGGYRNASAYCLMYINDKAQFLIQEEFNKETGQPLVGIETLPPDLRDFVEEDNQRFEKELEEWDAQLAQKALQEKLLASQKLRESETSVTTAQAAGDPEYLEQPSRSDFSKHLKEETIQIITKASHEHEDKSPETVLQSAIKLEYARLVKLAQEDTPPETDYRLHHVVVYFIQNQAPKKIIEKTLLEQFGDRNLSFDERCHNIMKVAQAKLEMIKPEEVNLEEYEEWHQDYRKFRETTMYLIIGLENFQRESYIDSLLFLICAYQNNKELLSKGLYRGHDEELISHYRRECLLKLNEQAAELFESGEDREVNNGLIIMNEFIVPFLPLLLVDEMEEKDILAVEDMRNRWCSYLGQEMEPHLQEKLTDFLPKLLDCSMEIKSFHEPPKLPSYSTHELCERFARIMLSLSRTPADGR
Summary of the method: as §1

USP28 = target: T4, USP28 (UniProt Q96RU2)
T4 sequence (whole entry): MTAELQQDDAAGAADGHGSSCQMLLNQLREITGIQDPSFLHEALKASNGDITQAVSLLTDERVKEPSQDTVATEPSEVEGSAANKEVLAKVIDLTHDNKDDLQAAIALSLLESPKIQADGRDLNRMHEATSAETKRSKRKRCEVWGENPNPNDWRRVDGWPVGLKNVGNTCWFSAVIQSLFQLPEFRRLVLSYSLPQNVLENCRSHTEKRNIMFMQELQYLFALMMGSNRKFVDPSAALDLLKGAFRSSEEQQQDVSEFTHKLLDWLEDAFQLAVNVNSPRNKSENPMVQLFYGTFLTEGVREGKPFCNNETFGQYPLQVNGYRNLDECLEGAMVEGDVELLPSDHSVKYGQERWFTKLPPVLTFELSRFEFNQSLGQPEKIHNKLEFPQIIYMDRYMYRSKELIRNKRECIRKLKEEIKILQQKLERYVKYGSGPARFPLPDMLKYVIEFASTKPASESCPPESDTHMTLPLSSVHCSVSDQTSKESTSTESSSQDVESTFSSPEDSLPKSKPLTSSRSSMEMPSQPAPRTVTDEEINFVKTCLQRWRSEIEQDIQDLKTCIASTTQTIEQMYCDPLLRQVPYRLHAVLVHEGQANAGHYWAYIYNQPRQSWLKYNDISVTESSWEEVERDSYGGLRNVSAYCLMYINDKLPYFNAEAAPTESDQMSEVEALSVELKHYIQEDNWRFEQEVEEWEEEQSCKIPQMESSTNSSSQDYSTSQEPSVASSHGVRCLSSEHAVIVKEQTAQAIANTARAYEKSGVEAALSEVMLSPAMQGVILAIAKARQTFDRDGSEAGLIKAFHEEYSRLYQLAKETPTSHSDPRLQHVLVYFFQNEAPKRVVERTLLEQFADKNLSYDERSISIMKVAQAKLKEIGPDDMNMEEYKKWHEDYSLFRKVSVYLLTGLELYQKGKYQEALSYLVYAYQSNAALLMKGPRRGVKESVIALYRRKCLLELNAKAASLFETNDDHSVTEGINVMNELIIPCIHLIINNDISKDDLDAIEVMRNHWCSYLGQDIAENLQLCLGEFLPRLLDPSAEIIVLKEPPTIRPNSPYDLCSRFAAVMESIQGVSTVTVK
Summary of the method: as §1

Measured: log2 ratio of Biotin-Ahx-Ub-VS probe labelling

Chain of USP24 (Q9UPU5 whole entry): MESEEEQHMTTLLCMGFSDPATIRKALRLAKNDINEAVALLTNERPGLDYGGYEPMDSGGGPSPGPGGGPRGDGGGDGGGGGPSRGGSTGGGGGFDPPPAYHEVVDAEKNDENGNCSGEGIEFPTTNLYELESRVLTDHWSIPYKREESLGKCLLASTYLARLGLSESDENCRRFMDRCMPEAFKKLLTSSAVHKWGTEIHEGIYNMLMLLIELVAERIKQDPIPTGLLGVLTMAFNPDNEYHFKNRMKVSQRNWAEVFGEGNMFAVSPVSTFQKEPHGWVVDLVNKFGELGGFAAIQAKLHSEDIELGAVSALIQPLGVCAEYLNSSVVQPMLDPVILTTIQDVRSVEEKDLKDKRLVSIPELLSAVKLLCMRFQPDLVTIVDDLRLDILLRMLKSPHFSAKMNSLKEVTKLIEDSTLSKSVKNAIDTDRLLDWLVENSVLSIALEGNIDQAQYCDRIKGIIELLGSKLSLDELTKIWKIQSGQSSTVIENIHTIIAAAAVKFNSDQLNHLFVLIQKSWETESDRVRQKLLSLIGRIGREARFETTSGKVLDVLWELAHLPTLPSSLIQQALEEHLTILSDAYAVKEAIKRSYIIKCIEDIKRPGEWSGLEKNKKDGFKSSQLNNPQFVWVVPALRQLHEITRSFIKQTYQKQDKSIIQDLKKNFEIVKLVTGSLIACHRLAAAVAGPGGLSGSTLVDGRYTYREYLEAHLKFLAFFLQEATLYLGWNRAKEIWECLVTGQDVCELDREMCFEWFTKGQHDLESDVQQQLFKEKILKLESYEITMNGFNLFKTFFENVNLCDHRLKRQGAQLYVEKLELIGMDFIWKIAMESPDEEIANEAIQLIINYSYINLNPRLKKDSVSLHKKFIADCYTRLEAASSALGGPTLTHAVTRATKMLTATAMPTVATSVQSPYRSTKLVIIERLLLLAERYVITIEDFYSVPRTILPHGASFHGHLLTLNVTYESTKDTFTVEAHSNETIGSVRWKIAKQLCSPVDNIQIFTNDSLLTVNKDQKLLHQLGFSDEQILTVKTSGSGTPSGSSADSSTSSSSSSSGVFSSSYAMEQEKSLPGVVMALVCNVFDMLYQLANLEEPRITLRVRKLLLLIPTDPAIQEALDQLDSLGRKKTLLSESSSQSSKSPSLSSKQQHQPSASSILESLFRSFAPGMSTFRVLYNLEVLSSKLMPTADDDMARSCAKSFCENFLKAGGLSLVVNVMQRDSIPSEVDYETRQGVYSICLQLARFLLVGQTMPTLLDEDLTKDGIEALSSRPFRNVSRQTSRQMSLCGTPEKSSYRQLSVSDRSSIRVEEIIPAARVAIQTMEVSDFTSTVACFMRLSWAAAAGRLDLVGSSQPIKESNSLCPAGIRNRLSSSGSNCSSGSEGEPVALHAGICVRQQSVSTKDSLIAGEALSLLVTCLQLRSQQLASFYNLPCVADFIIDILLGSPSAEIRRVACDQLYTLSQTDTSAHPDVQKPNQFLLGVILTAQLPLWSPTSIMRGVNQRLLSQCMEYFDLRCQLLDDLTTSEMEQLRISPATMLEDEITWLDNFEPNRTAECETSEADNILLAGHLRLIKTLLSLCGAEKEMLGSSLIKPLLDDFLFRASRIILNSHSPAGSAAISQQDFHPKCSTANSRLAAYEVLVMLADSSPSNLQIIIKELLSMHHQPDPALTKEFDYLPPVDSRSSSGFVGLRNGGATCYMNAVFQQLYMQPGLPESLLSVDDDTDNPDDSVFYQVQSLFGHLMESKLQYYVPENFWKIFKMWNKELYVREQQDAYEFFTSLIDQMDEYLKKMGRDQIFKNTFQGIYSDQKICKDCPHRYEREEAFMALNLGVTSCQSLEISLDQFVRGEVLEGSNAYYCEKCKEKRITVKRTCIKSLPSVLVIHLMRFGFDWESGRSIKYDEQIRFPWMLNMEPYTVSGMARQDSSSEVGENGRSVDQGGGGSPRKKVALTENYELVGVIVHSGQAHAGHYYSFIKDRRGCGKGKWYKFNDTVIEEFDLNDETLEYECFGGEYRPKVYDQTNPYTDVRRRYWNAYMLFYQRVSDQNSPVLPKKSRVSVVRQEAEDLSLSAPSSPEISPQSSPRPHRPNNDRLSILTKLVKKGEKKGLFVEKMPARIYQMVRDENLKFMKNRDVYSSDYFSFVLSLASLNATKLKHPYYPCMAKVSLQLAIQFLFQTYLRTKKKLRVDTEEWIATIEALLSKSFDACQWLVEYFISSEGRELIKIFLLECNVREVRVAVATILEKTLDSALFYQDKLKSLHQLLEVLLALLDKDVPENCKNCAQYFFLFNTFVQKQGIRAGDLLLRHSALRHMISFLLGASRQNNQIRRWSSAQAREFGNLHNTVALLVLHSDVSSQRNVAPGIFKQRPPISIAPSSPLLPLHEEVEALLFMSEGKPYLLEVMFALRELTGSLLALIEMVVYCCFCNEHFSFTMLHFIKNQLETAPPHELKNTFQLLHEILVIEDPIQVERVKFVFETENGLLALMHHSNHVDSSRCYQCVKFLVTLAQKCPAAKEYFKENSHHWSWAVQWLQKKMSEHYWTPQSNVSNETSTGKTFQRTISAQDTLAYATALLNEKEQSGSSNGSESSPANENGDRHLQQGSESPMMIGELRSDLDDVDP

CC1(NC(=O)CCl)CCS(=O)(=O)C1 (stereo not given)
inactive: USP19 -0.59 | USP22 -0.238 | USP24 -0.659 | USP25 -0.695 | USP28 -0.835
